In all, about 2,300 compounds went through this assay and about 170 (7.4%) were called active.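 How the source made its calls: active means over 5% cells positive for green fluorescent reporter, or over 2% positive for both it and APC stain; inactive means the rest, inconclusive results apart.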 Shown is part of a subset that was picked to be rich in actives.
Assay: intrinsic compound fluorescence in ER-HoxA9 progenitors, confirmation, artefact control for AML myeloid differentiation project, cell-based, flow cytometry, GFP/APC, Cherry Pick01 (AID 651707);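 further: range taken on the double positive population between DMSO and positive control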
Conditions: no estrogen, GFP autofluorescence flow cytometry, hits give high values

Row | Structure (SMILES) | fluorescence response
1 | CC/C(=N\NC(=O)c1ccccc1O)c1c(O)n(Cc2ccccc2)c(=O)[nH]c1=O | 5.1% (active)
